We go through 7 sequences from paper PMC8384837, “Expanding the binding specificity for RNA recognition by a PUF domain”.

Test in all cases: yeast three-hybrid, YBZ-1, SC-Leu-His + 0.5 mM 3-AT, 4 days
What all share (details): tags: N-Gal4 AD-HA kept; label: inside an RPR1-promoter hybrid RNA with tandem MS2 sites; ssRNA

One assay deals with PUM1 PUF domain R3-VWS (Homo sapiens, UniProt Q14671 828-1176, C935V;R936W;Q939S). In a few lines: (§1)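 The interaction score is the logarithmic change in variant frequency from input to selection. It uses log2, with a pseudocount of 1 for absent variants, and frequencies came from PCR-amplified, Illumina-sequenced repeat regions. The libraries were Pumilio-1 PUF domains randomized at the three base-contacting residues per repeat, co-expressed with matching RNA elements in strain YBZ-1 (LexA–MS2 coat fusion, HIS3 reporter). Plating lasted four days on SC-Leu (input) or SC-Leu-His + 0.5 mM 3-AT (selection).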

Another assay concerns the target PUM1 PUF domain R4-SPC (Homo sapiens, UniProt Q14671 828-1176, N971S;H972P;Q975C). In a few lines:
as §1

The target in a further assay is PUM1 PUF domain R2-RKG (Homo sapiens, UniProt Q14671 828-1176, N899R;Y900K;Q903G). The procedure, abridged: as §1
For another assay, the target named is PUM1 PUF domain R2-AWW (Homo sapiens, UniProt Q14671 828-1176, N899A;Y900W;Q903W). The procedure, abridged:
as §1

For another assay, the target named is PUM1 PUF domain R5-FNG (Homo sapiens, UniProt Q14671 828-1176, C1007F;R1008N;Q1011G). In a few lines:
as §1

The next assay has as its target PUM1 PUF domain R5-GNW (Homo sapiens, UniProt Q14671 828-1176, C1007G;R1008N;Q1011W). The procedure, abridged:
as §1

In the next assay the target is PUM1 PUF domain R7-RRF (Homo sapiens, UniProt Q14671 828-1176, S1079R;N1080R;E1083F). The procedure, abridged: as §1
Sequence of PUM1 PUF domain R7-RRF (Q14671 828-1176 S1079R/N1080R/E1083F): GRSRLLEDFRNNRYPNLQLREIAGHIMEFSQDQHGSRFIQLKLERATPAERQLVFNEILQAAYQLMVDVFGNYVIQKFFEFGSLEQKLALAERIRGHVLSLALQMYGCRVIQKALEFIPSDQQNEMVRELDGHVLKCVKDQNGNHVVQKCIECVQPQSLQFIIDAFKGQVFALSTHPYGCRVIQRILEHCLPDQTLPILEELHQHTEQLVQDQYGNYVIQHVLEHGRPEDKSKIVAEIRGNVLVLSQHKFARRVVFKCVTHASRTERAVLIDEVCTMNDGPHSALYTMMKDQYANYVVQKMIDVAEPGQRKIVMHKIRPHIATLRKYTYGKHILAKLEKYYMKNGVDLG

Sequence of PUM1 PUF domain R2-AWW (Q14671 828-1176 N899A/Y900W/Q903W): as the sequence (Q14671 828-1176 S1079R/N1080R/E1083F) above, with N72A, Y73W, Q76W, R252S, R253N, F256E counted along it
Sequence of PUM1 PUF domain R4-SPC (Q14671 828-1176 N971S/H972P/Q975C): as the sequence (Q14671 828-1176 S1079R/N1080R/E1083F) above, with N144S, H145P, Q148C, R252S, R253N, F256E counted along it
Sequence of PUM1 PUF domain R2-RKG (Q14671 828-1176 N899R/Y900K/Q903G): as the sequence (Q14671 828-1176 S1079R/N1080R/E1083F) above, with N72R, Y73K, Q76G, R252S, R253N, F256E counted along it
Sequence of PUM1 PUF domain R5-FNG (Q14671 828-1176 C1007F/R1008N/Q1011G): as the sequence (Q14671 828-1176 S1079R/N1080R/E1083F) above, with C180F, R181N, Q184G, R252S, R253N, F256E counted along it
Sequence of PUM1 PUF domain R3-VWS (Q14671 828-1176 C935V/R936W/Q939S): as the sequence (Q14671 828-1176 S1079R/N1080R/E1083F) above, with C108V, R109W, Q112S, R252S, R253N, F256E counted along it
Sequence of PUM1 PUF domain R5-GNW (Q14671 828-1176 C1007G/R1008N/Q1011W): as the sequence (Q14671 828-1176 S1079R/N1080R/E1083F) above, with C180G, R181N, Q184W, R252S, R253N, F256E counted along it

In the case of “GGCUAGAACUAGUGGAUCCCCCGGCGCCCGGCGGCUCGAGCCCGGGUAAGUGUAAAUAGUCUGCAUGCCGCCGGGCGCCAUGCCUGCAGGUCGACUCUAGAAAACAUG”, the results for the binding signal in the assay with PUM1 PUF domain R3-VWS and with PUM1 PUF domain R4-SPC were 2.46 log2 enrichment (interaction score) and 3.42 log2 enrichment (interaction score), respectively.
In the case of “GGCUAGAACUAGUGGAUCCCCCGGCGCCCGGCGGCUCGAGCCCGGGUAAGUGUAAAGAGUCUGCAUGCCGCCGGGCGCCAUGCCUGCAGGUCGACUCUAGAAAACAUG”, the binding signal in the assay with PUM1 PUF domain R2-RKG was 4.62 log2 enrichment (interaction score); with PUM1 PUF domain R2-AWW, 0.42 log2 enrichment (interaction score).
Regarding “GGCUAGAACUAGUGGAUCCCCCGGCGCCCGGCGGCUCGAGCCCGGGUAAGUGUAUAUAGUCUGCAUGCCGCCGGGCGCCAUGCCUGCAGGUCGACUCUAGAAAACAUG”, the binding signal with PUM1 PUF domain R4-SPC is 2.92 log2 enrichment (interaction score).
“GGCUAGAACUAGUGGAUCCCCCGGCGCCCGGCGGCUCGAGCCCGGGUAAGUGUUAAUAGUCUGCAUGCCGCCGGGCGCCAUGCCUGCAGGUCGACUCUAGAAAACAUG”: the binding signal was 3.1 log2 enrichment (interaction score) with PUM1 PUF domain R5-FNG and 3.72 log2 enrichment (interaction score) with PUM1 PUF domain R5-GNW.
“GGCUAGAACUAGUGGAUCCCCCGGCGCCCGGCGGCUCGAGCCCGGGUAAGUCUAAAUAGUCUGCAUGCCGCCGGGCGCCAUGCCUGCAGGUCGACUCUAGAAAACAUG”: the binding signal with PUM1 PUF domain R7-RRF is 3.82 log2 enrichment (interaction score).
Turning to “GGCUAGAACUAGUGGAUCCCCCGGCGCCCGGCGGCUCGAGCCCGGGUAAGUUUAAAUAGUCUGCAUGCCGCCGGGCGCCAUGCCUGCAGGUCGACUCUAGAAAACAUG”, in the assay with PUM1 PUF domain R7-RRF, the binding signal is 4.42 log2 enrichment (interaction score).
Regarding “GGCUAGAACUAGUGGAUCCCCCGGCGCCCGGCGGCUCGAGCCCGGGUAAGUGUAAAAAGUCUGCAUGCCGCCGGGCGCCAUGCCUGCAGGUCGACUCUAGAAAACAUG”, the binding signal with PUM1 PUF domain R2-AWW is 7.76 log2 enrichment (interaction score).
